Active and inactive are the calls of the source. Unless noted, the rule behind the calls is not given here.

This note sets out measurements from PubChem BioAssay.

Assay [1] in a line: anti-His antibody binders, primary screen, artefact control for SMM control protein annotation, biochemical, small-molecule microarray, 635 nm fluorescence (AID 1128).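 Note: score merges feature fluorescence with signal-to-noise for each printed compound spot.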 Particulars: anti-His Alexa647 antibody binding, higher = more signal.
The test system of assay [2] is Human papillomavirus type 1a E7 protein (residues 1-88). The assay is described as follows: HPV1a E7 small-molecule binders, primary screen, biochemical, small-molecule microarray, residues 1-88, 635 nm (AID 1129). Particulars: small-molecule microarray binding, fluorescence 635 nm; higher = more signal.
Assay [3] concerns the target Focal adhesion kinase 1 (Homo sapiens) (UniProt Q05397). The assay is described as follows: small-molecule microarray binders of FAK, primary screen, biochemical, 635/667 nm fluorescence, BSA, DTT (AID 1130).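 Note: composite of spot emission at 667 nm and signal to noise over triplicate slides.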 Particulars: PTK2 binding, 635 nm fluorescence, higher = more signal.
Assay [4] concerns Fibrinogen (Alexa647-labelled). The assay is described as follows: fibrinogen binders on compound microarrays, profiling panel, artefact control for SMM control-protein annotation, biochemical, small-molecule microarray, 635/667 nm fluorescence (AID 1131).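 Note: z-score merges 667 nm fluorescence with per-spot signal-to-noise over triplicate slides.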 The following applies: fibrinogen-A647 binding fluorescence, higher = more signal.
Assay [5] has as its target Follistatin (Homo sapiens) (UniProt P19883). In words: follistatin binders on small-molecule microarrays, primary screen, biochemical, small-molecule microarray, 635/667 nm fluorescence (AID 1132). Particulars: FST binding, 635 nm fluorescence, higher = more signal.
For assay [6], the target named is Fibroblast growth factor 2 (Homo sapiens) (UniProt P09038). The assay is described as follows: FGF2 binders on small-molecule microarrays, primary screen, biochemical, small-molecule microarray, 635/667 nm fluorescence (AID 1133). Particulars: small-molecule microarray binding, FGF2, fluorescence 635/667; higher = more signal.
Assay [7] can be described thus: mitochondrial membrane potential change in A549 cells, profiling panel, cell-based, JC-1 fluorescence, basal, 24 h, 100 nL (AID 1138).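 Note: A549 lung adenocarcinoma cells under basal conditions with no added stimulus; test concentration not given here.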 The following applies: higher = more signal.
The next assay deals with Lefty1. In words: Lefty1 binders on small-molecule microarrays, primary screen, biochemical, small-molecule microarray, 635/667 nm fluorescence (AID 1139). Particulars: small-molecule microarray binding, fluorescence 635/667; higher = more signal.
Assay [8] deals with wheat germ agglutinin (Triticum aestivum), Alexa647-labelled. In words: wheat germ agglutinin binders on compound microarrays, profiling panel, artefact control for SMM control-protein annotation, biochemical, small-molecule microarray, 635/667 nm fluorescence (AID 1140).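 Note: score merges 667 nm feature emission with signal to noise over triplicate slides.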 The following applies: WGA-A647 binding, 635 nm fluorescence, higher = more signal.
For assay [9], the target named is Luciferin 4-monooxygenase (Photinus pyralis) (UniProt P08659). In words: firefly luciferase enzyme inhibitors, primary screen, biochemical, luminescence, purified enzyme, 2006 set (AID 1141).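 Note: cell-free assay with purified firefly luciferase at 100 ng per well in PBS; test concentration not given here.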 Particulars: SteadyGlo luminescence, 30 min, higher = more signal, called active from +8 up or from −8 down.
Assay [10] concerns Wnt5a (protein binding on small-molecule microarray). The assay is described as follows: Wnt5a binders on small-molecule microarray, primary screen, biophysical, 635/667 nm fluorescence (AID 1142).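 Note: fluorescence read at 667 nm with signal to noise per printed feature.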 Particulars: 635 nm fluorescence, higher = more signal.
Assay [11] is described as follows: cell viability in Huh7 cells, primary screen, cytotoxicity control for HCV replication inhibitor project, CellTiter-Glo luminescence, basal, 48 h (AID 1143).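 Note: Huh7 hepatoma cells carrying a hepatitis C replication reporter with no stimulus; test concentration not given here.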 Particulars: Huh7 HCV replicon, higher = more signal, called active from +8 up or from −8 down. A general note: In ATP-based viability assays light output follows the ATP content of the culture.
The nature of assay [12]: P. aeruginosa biofilm formation inhibitors, primary screen, PAO1 strain, BacTiter-Glo luminescence, LB-PBS (AID 1144). Particulars: 12 h, higher = more signal.
Assay [13] is described as follows: CREB reporter modulators without forskolin, primary screen, cell-based, PC12, CRE-LacZ reporter, unstimulated (AID 1145). The following applies: no forskolin, luminescence, 4.5 h, higher = more signal, called active from +8 up or from −8 down.
Assay [14] in a line: CREB reporter modulators under forskolin, primary screen, cell-based, PC12, CRE-LacZ reporter, forskolin-stimulated (AID 1146).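 Note: PC12 cells with 6xCRE LacZ reporter stimulated by forskolin 10 µM; beta-galactosidase reporter signal reflecting CREB driven transcription.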 Particulars: luminescence, 4.5 h, higher = more signal, called active from +8 up or from −8 down.
Assay [15] has as its target Streptavidin (Streptomyces avidinii) (UniProt P22629). The assay is described as follows: streptavidin binders on small-molecule microarray, primary screen, artefact control for SMM compound annotation, biophysical, 635/667 nm fluorescence (AID 1147).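 Note: signal reflects streptavidin binding to arrayed compounds as a control protein.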 Particulars: streptavidin binding, higher = more signal.
A short description of assay [16]: small-molecule binders of probe aInhba, primary screen, biochemical, small-molecule microarray, 635/667 nm fluorescence (AID 1148).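 Note: score merges 667nm spot fluorescence with signal-to-noise for antibody binding to printed compounds.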 The following applies: higher = more signal.
Assay [17] addresses Torsin-1A (Homo sapiens) (UniProt O14656). In words: torsin A binders from cell lysate, primary screen, small-molecule microarray, wild-type, 635/667 nm (AID 1149). Particulars: COS7 hTOR1A-WT lysate, 635 nm fluorescence, higher = more signal.
Assay [18] has the same target. The assay is described as follows: small-molecule binders of mutant TOR1A in lysate, primary screen, cell lysate, small-molecule microarray, COS7 lysate, 635/667 nm fluorescence (AID 1150).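 Note: score pools 667 nm emission and signal to noise measuring lysate protein binding.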 The following applies: COS7 hTOR1A mutant lysate, 635 nm fluorescence, higher = more signal.
For assay [19], the system named is Sonic hedgehog protein (Shh). In words: small-molecule binders of Shh protein, primary screen, biochemical, small-molecule microarray, 635/667 nm fluorescence (AID 1151).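 Note: Shh protein binding to compounds spotted on small-molecule microarray slides; score combines spot fluorescence intensity with signal-to-noise across triplicate slides.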 The following applies: small-molecule microarray binding, 635 nm fluorescence; higher = more signal.

Luciferin 4-monooxygenase (Photinus pyralis), sequence (P08659 whole entry, looked up): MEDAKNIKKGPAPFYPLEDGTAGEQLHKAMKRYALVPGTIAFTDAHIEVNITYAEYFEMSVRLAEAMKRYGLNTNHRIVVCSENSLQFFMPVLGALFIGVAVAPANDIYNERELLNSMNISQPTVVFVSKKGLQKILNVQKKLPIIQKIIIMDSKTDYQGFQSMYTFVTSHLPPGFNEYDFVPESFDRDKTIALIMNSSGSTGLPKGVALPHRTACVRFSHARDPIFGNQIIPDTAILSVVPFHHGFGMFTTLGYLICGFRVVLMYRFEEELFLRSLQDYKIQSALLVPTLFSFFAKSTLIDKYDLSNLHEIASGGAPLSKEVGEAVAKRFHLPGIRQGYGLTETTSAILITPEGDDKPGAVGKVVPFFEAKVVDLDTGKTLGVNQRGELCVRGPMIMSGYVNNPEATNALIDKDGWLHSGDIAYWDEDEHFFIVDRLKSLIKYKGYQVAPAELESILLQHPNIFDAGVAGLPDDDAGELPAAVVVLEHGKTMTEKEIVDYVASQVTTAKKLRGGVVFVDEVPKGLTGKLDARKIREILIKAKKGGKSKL
Torsin-1A (Homo sapiens), sequence (O14656 whole entry, looked up): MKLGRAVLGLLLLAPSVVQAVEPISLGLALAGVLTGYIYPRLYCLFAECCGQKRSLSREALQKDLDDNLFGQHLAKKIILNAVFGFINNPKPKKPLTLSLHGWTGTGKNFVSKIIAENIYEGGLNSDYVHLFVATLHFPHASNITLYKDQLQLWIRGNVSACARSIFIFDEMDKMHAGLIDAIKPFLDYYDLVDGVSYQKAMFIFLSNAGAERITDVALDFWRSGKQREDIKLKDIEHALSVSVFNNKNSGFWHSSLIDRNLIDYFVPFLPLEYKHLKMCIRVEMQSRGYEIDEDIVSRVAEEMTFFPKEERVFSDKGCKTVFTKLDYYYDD
Follistatin (Homo sapiens), sequence (P19883 whole entry, looked up): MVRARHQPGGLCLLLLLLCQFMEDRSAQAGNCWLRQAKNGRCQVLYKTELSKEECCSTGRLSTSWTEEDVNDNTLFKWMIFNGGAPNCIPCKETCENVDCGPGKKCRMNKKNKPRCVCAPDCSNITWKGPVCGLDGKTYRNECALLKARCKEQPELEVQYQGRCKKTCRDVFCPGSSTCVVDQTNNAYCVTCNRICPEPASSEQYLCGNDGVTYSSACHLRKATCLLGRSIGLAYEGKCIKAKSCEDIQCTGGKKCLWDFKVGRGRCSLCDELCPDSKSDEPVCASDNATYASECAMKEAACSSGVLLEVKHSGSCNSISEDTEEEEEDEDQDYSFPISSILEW
Streptavidin (Streptomyces avidinii), sequence (P22629 whole entry, looked up): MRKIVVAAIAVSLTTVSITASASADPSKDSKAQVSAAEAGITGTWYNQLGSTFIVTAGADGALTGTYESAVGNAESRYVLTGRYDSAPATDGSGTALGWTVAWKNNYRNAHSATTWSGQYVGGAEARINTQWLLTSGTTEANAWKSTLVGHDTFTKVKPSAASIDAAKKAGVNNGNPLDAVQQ
Fibroblast growth factor 2 (Homo sapiens), sequence (P09038 whole entry, looked up): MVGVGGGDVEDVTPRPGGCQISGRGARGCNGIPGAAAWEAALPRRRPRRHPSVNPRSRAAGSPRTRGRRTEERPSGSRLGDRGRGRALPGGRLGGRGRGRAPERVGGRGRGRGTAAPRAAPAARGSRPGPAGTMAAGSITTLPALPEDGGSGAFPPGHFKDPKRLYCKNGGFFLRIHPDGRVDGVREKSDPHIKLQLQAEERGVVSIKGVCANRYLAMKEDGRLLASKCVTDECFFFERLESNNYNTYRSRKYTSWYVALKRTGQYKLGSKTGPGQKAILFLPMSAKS
Focal adhesion kinase 1 (Homo sapiens), sequence (Q05397 whole entry, looked up): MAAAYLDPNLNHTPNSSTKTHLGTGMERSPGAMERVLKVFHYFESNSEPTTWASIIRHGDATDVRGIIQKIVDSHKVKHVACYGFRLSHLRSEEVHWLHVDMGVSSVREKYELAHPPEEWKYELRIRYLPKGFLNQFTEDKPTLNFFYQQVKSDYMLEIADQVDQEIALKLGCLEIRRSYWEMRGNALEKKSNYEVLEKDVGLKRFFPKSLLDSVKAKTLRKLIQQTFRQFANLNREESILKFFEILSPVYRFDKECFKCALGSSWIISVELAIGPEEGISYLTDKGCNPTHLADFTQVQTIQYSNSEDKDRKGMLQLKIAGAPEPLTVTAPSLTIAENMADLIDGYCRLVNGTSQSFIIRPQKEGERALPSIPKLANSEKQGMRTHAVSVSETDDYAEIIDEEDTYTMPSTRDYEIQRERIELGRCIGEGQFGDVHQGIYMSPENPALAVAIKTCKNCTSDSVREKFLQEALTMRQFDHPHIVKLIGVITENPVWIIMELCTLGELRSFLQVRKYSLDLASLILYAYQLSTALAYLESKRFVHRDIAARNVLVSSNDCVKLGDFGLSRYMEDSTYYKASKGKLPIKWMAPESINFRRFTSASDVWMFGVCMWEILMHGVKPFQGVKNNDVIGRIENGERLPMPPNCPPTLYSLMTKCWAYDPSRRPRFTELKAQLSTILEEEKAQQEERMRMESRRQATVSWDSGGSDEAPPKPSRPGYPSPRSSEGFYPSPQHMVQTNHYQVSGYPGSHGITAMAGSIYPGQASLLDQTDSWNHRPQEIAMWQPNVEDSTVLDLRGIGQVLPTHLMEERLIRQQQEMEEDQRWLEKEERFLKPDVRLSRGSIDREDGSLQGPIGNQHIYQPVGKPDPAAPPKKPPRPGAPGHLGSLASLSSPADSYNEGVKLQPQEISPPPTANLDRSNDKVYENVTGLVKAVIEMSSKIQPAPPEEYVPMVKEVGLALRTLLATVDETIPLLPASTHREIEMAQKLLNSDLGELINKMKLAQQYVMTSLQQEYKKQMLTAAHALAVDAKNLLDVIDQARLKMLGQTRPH

As to `O=C1O[C@H](c2ccccc2)[C@H](c2ccccc2)N2[C@H]1[C@@H](C(=O)NC[C@H](O)c1ccccc1)[C@]1(C(=O)Nc3ccc(C#CC4(O)CCCCCC4)cc31)[C@H]2c1ccccc1OCCO`, the composite z-score in assay [1] stood at 1.26; in assay [2], 1.19; in [3], 0.412; in assay [4], 0.494; in assay [5], 1.26; in assay [6] it was 1.54. The composite z-score with Lefty1 is 0.586; in assay [8], 0.794; in assay [10] it was 1.21; in assay [15], -0.428; in assay [16] it was 0.214; with Torsin-1A (Homo sapiens) [17], 0.644. Moreover, the composite z-score with Torsin-1A (Homo sapiens) [18] is 1.08; in [19], 0.877. Besides, the z-score in assay [7] is -1.24; in [9], 0.361 (inactive); in assay [11] it was -5.52 (inactive); in [12], -0.52 (inactive); in assay [13], -0.325 (inactive); in [14] it was -0.349 (inactive).

On to `COc1ccccc1CN1C(=O)c2ccccc2[C@](Cc2ccccc2I)(C(=O)NCc2ccccc2)[C@@H]1c1ccc(CO)cc1`, for which the composite z-score in assay [1] was -0.0448; in assay [2] it was 0.406; in assay [3], -0.2; in [4], 0.414; in assay [5], -0.526; in [6], -0.243. The composite z-score was -0.88 in the assay with Lefty1; 0.687 in [8]; 0.0733 in assay [10]; -0.476 in assay [15]; 0.0627 in [16]; 0.999 in the assay with Torsin-1A (Homo sapiens) [17]. The composite z-score was 2.06 with Torsin-1A (Homo sapiens) [18] and -0.197 in assay [19]. The z-score in assay [7] is 0.109; in assay [9], 0.0375 (inactive); in assay [11], -0.553 (inactive); in [12], 0.166 (inactive); in assay [13], -0.412 (inactive); in [14] it was -0.0005 (inactive).

With `Cc1ccc(N2C(=O)c3ccccc3[C@](C)(C(=O)NCCN3CCOCC3)[C@@H]2c2ccc(CO)cc2)nc1`, the composite z-score was 0.267 in [1]; -1.74 in assay [2]; -1.16 in [3]; -1.02 in assay [4]; -0.419 in [5]; -0.833 in assay [6]. Further, the composite z-score in the assay on Lefty1 was -1.26; in assay [8], -1.32; in assay [10] it was -0.538; in assay [15], -0.932; in assay [16], -0.211; with Torsin-1A (Homo sapiens) [17], -2.51. For the same compound, the values for the composite z-score (in the assay with Torsin-1A (Homo sapiens) [18]; in assay [19]) were -1.62 and 0.465, respectively. For the same compound, the z-score in assay [7] was -0.807; in assay [9], 0.952 (inactive); in assay [11] it was -0.28 (inactive); in [12], -0.398 (inactive); in assay [13], -0.258 (inactive); in [14], -0.37 (inactive).

For the compound `O=[N+]([O-])c1ccc(C[n+]2ccc(CCCO)cc2)o1`, the composite z-score was -0.0383 in assay [1]; 1.07 in [2]; 1.08 in assay [3]; 0.752 in assay [4]; 1.4 in assay [5]; 1.77 in [6]. The composite z-score in the assay with Lefty1 was determined as 0.73; in [8] it was 0.226; in assay [10] it was 0.98; in [15], 1.15; in assay [16], 0.189; with Torsin-1A (Homo sapiens) [17], 0.153. Besides, the figures for the composite z-score (in the assay with Torsin-1A (Homo sapiens) [18]; in assay [19]) were 0.263 and 1.06, respectively. The z-score in assay [7] is -0.506; in [9], -0.868 (inactive); in assay [11], -1.22 (inactive); in assay [12] it was 0.0757 (inactive); in assay [13], 0.0026 (inactive); in assay [14], 0.619 (inactive).

For `CC(C)(C)OC(=O)CC[C@@]1(C(N)=O)N=C(c2ccc(OCCCO)cc2)O[C@@H]1c1ccccc1N=[N+]=[N-]`, the composite z-score in assay [1] was 1.12; in assay [2] it was 0.886; in assay [3], 1.1; in assay [4] it was 1.06; in assay [5], 1.21; in assay [6], 1.12. Also, the composite z-score is 0.512 in the assay on Lefty1; 0.884 in [8]; 0.672 in assay [10]; 1.12 in assay [15]; -0.0695 in [16]; 2.08 in the assay with Torsin-1A (Homo sapiens) [17]. For the same compound, the composite z-score in the assay with Torsin-1A (Homo sapiens) [18] was 1.31; in [19], -0.179. Also, the z-score in [7] is -0.04; in assay [9] it was -10.5 (active); in assay [11] it was -0.858 (inactive); in [12], 0.61 (inactive); in assay [13], 0.204 (inactive); in assay [14], -0.208 (inactive).

For the compound `O=C1OCC=C[C@H]2OC34C=CCN(c5ccc6ccccc6c5)C(=O)[C@H]3N(CCO)C(=O)[C@@H]4[C@@H]12` (stereo not given in full), the composite z-score is 0.0061 in assay [1]; -0.785 in [2]; -0.415 in assay [3]; -1.22 in assay [4]; -1.05 in assay [5]; -2.06 in assay [6]. Also, the composite z-score in the assay with Lefty1 is -0.455; in assay [8] it was -1.18; in [10], -1.26; in assay [15], -0.74; in assay [16] it was -0.0427; in the assay with Torsin-1A (Homo sapiens) [17] it was -2.04. The results for the composite z-score (in the assay with Torsin-1A (Homo sapiens) [18]; in assay [19]) were -2.02 and -0.25, respectively. For the same compound, the z-score in [7] is 1.51; in assay [9], -0.646 (inactive); in assay [11], -0.168 (inactive); in assay [12] it was 1.89 (inactive); in assay [13] it was 1.14 (inactive); in assay [14], 0.492 (inactive).
